Experimental data published in PubChem BioAssay AID743314 (Broad Institute, 2014).
Measured potencies and affinities stand elsewhere. Results filed as inconclusive are left out. Active and inactive are the calls of the source.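 How the source made its calls: active means fitted half-maximal concentration no higher than twice the top tested dose, in every repeat run; inconclusive means repeat runs disagree, poor fit, or flat partial inhibition; inactive means the rest.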

These compounds were tested against Endoplasmic reticulum aminopeptidase 1 (Homo sapiens) (UniProt Q9NZ08) (assay: ERAP1 aminopeptidase inhibitors, dose response, biochemical, cherry-pick, set 2, plate reader (AID 743314;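 further: 0% = neutral control wells and -100% = L-leucinethiol positive control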)). Details: Recombinant ERAP1, Leu-AMC fluorescence, 60 min; series mostly up to 11 µM; activity change, negative = inhibition: at the top concentration.
Chain of Endoplasmic reticulum aminopeptidase 1 (Homo sapiens) (Q9NZ08 whole entry, looked up): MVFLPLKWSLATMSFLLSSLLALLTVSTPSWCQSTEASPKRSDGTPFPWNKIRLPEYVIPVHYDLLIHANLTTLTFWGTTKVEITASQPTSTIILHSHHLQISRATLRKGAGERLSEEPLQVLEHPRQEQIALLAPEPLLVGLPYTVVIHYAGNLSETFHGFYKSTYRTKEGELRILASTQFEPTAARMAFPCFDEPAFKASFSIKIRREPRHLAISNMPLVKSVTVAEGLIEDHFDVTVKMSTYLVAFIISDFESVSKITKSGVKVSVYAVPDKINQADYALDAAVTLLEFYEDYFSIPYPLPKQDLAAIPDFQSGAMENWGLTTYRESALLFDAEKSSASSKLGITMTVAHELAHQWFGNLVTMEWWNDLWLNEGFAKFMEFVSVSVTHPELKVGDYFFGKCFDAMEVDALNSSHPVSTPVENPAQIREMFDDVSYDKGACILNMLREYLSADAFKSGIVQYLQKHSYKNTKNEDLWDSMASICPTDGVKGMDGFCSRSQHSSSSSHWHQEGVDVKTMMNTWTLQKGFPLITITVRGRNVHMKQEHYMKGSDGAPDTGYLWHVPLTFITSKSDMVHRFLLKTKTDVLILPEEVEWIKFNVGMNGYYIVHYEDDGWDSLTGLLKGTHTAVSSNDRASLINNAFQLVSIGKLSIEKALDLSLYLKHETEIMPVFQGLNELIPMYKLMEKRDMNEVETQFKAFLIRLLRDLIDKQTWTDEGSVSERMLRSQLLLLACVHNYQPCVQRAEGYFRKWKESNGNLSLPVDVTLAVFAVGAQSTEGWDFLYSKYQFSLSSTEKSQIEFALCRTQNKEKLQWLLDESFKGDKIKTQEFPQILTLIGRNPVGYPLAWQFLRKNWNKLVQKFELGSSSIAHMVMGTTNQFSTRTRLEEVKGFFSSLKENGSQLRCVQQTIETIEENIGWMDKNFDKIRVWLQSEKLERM

Activity change, negative = inhibition, inactive:
C[C@H](CO)N1C[C@H](C)[C@@H](CN(C)C(=O)Nc2ccccc2)Oc2ccc(NC(=O)Nc3cccc4ccccc34)cc2C1=O 8.85%, C[C@H]1CN([C@@H](C)CO)C(=O)Cc2cc(NC(=O)Nc3cccc4ccccc34)ccc2O[C@@H]1CN(C)Cc1ccc(C(=O)O)cc1 19.6%, CC(=O)N1CCCCN2[C@H](CO)[C@@H](c3ccc(-c4ccccc4)cc3)[C@H]2C1 32.8%, Cc1nc2ccc(NC(=O)c3ccc(=O)[nH]c3)cc2s1 -4.05%, COc1ccccc1OCCNC(=O)C1CCCCC1 1.14%, COc1ccc(CN(C)C[C@H]2OCCCC[C@H](C)Oc3ccc(NS(=O)(=O)c4cccs4)cc3C(=O)N([C@H](C)CO)C[C@@H]2C)cc1 50.9%, C[C@@H]1CN([C@H](C)CO)C(=O)c2cccc(NC(=O)Nc3ccc(C(F)(F)F)cc3)c2O[C@H]1CN(C)C 38.7% [at 10 µM], CNc1cncc(-c2cccc(C(=O)N(C)C)c2)n1 -17.7%, COc1ccc(CN(C)C[C@@H]2Oc3c(NC(=O)NC4CCCCC4)cccc3C(=O)N([C@H](C)CO)C[C@H]2C)cc1 17.6%, COc1ccc(CNCc2c(O)c(Cl)cc3c(C)c(C)c(=O)oc23)c(OC)c1 83.8% [at 5.6 µM], O=S(=O)(O)c1ccc(N2N=C(c3ccccc3)CC2c2ccccc2)cc1 (configuration not stated) 162%, COCc1cn(CC[C@@H]2CC[C@H](NC(=O)CCN3CCCCC3)[C@H](CO)O2)nn1 19.3%, Cc1cccc2sc(N(CCCN(C)C)C(=O)c3ccc4ncsc4c3)nc12 -4.43%, C[C@H](CO)N1C[C@H](C)[C@@H](CN(C)S(=O)(=O)c2ccccc2)Oc2ccc(NC(=O)CCN3CCOCC3)cc2C1=O 17.7%, CCN1CCCC1CNS(=O)(=O)c1cccc(C(F)(F)F)c1 (configuration not stated) -3.89%, c1ccc(Nc2nc(NCC3CCCO3)c3ccccc3n2)cc1 (configuration not stated) 38.2%, Cc1ccc(S(=O)(=O)N2CCN(C(=O)COC(=O)c3ccc(Cl)c(S(N)(=O)=O)c3)CC2)c(C)c1 -9.71%, C[C@H]1CCCCO[C@@H](CN(C)S(=O)(=O)c2cn(C)cn2)[C@@H](C)CN([C@@H](C)CO)C(=O)c2cc(NC(=O)Nc3ccccc3)ccc2O1 13.8%, N#Cc1c(NC(=O)c2cccc(S(=O)(=O)Nc3ccc(C(=O)O)cc3)c2)sc2c1CCCC2 -7.29%, O=C(NCc1ccccc1Cl)c1cc(=O)[nH]c2ccccc12 -10.3%, CN(c1ccccc1)S(=O)(=O)c1cc(C(=O)OCC(=O)N2CCN(C(=O)c3ccco3)CC2)ccc1Cl -3.85%, CCN(CC)c1ccc2c(C)c(Cl)c(=O)oc2c1 59.1%, CCc1c(C)c2cc(Cl)c(O)c(CN3CCCC3)c2oc1=O 20.7%, O=c1oc2cc(O)ccc2cc1-c1nc2ccccc2o1 27.1%, CCCNC(=O)N1C[C@@H](C)[C@@H](OC)CN(C)C(=O)c2cc(NS(=O)(=O)CC(F)(F)F)ccc2OC[C@@H]1C 53.2%, CCN(CC)CCCN=C1N[C@@H](c2ccccc2)C(C(=O)OC)=C(C)N1CC -11.5%, C[C@H](CO)N1C[C@H](C)[C@@H](CN(C)C)Oc2c(NC(=O)Nc3ccc(C(F)(F)F)cc3)cccc2C1=O 64.7%
